Measurements taken from PubChem BioAssay AID504333 (National Center for Advancing Translational Sciences (NCATS), 2011).
Hit rate of the full screen: of about 360,000 compounds, about 16,000 (4.4%) were called active. Inconclusive results (about 9%) are left out. Calls come from the whole dose curve; as a rule, active = well fitted inhibition curve with a large enough effect; inconclusive = small, poorly fitted or top-dose-only effect; inactive = no such curve, though single readings can be large or run the other way. The full list was thinned out, with actives kept by preference.

The compounds below were run against Bromodomain adjacent to zinc finger domain protein 2B (Homo sapiens) (UniProt Q9UIF8) (assay: qHTS Assay for Inhibitors of BAZ2B). Details: AlphaScreen BAZ2B-H3K14Ac peptide displacement; series mostly up to 114 µM.
Bromodomain adjacent to zinc finger domain protein 2B (Homo sapiens), sequence (Q9UIF8 whole entry, looked up, the tested form may be a part): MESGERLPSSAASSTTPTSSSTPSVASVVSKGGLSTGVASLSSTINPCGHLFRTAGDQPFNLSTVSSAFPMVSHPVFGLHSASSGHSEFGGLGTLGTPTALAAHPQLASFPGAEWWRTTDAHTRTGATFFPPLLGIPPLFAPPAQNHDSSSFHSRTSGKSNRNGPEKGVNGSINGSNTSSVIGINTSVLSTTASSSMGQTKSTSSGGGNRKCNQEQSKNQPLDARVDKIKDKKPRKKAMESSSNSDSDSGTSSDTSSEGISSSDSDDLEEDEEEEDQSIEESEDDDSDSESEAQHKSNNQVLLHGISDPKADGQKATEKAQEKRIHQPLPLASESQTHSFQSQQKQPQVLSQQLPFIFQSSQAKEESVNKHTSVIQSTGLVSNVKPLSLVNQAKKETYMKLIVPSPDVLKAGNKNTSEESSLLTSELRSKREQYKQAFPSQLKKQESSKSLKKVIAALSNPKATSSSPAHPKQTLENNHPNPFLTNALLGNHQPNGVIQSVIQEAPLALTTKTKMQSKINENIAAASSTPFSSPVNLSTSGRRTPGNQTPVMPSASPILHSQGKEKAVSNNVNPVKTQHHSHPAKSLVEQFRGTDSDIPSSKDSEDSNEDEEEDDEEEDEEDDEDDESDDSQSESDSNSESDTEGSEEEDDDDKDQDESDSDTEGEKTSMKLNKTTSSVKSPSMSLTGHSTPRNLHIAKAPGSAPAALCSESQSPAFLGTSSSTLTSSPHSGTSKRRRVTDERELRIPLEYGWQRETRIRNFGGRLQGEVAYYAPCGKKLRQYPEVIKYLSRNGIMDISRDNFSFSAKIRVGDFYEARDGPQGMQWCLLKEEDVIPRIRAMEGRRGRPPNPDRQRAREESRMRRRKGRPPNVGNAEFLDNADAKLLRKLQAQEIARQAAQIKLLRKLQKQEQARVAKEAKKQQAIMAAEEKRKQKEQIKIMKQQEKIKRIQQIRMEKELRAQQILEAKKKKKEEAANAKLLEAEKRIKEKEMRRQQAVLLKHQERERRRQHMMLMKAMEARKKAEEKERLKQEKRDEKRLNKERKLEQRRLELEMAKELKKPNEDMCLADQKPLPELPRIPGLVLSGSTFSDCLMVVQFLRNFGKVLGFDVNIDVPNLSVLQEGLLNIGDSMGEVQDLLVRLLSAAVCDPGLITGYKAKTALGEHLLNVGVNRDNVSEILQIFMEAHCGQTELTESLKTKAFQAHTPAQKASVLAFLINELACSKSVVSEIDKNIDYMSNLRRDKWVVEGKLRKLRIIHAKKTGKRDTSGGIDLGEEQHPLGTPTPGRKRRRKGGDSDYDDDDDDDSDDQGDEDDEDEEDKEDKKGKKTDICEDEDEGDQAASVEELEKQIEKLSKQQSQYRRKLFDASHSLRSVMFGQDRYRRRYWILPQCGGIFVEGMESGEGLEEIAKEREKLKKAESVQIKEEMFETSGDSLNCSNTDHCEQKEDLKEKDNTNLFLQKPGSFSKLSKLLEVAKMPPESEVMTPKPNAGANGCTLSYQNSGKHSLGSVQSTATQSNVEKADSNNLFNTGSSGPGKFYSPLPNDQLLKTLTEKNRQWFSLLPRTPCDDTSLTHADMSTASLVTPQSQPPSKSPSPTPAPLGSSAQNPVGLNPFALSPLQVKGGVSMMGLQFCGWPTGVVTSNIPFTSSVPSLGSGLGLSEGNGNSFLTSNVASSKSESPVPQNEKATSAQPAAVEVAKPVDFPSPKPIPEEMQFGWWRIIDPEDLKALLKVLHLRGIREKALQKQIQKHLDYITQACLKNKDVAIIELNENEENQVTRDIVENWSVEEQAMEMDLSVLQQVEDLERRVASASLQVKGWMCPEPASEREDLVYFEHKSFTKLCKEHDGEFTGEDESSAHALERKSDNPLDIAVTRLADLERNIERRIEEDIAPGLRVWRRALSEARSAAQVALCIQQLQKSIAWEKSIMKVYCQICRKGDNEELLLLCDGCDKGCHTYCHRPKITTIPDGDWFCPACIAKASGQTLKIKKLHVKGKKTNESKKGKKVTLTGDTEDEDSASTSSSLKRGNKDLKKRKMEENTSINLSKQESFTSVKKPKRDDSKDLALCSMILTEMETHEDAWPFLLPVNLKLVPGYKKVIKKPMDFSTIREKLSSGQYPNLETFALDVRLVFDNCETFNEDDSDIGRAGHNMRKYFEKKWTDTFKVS
In short: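 Inhibition is scored as reduced AlphaScreen emission. The BAZ2B/b-H3(5-23)K14Ac complex (50 nM each) in PBS pH 7.4, 0.01% Tween-20 meets compound (up to 110 uM) for 30 min at RT before bead addition.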
Note: nearly all actives have a fitted effect of over 60% in size.
Potency is the fitted concentration of half-maximal effect.

Potency, inactive:
O=C(CSc1oc(-c2ccco2)nc1S(=O)(=O)c1ccc(Cl)cc1)c1ccccc1
CN1C2CCC1CC(NC(=O)c1ccc([N+](=O)[O-])cc1)C2 (centres undefined)
COc1ccc(CNC(=O)/C(C#N)=C/c2cccc(OC)c2OC)cc1
CC(CC(=O)N1CCN(c2ccccc2)CC1)c1ccccc1 (centres undefined)
O=C(CSc1ccccc1)Nc1ccc(C(=O)Nc2cccc(O)c2)cc1
N#C/C(=C\c1ccccc1C(F)(F)F)C(=O)Nc1ccccc1F
CCOC(=O)C1CCCN(C(=O)Cn2ncc3c(C)n(Cc4ccc(F)cc4)c(C)c3c2=O)C1 (centres undefined)
CCOC(=O)N1CCN(CC(=O)Nc2ccc(F)cc2)CC1
CCOCCCNC(=O)c1c(NC(=O)c2nc(SC)ncc2Cl)sc2c1CCCC2
COC(=O)c1scc(-c2ccccc2)c1S(=O)(=O)Nc1ccccc1
COc1ccc(Cl)cc1NC(=O)CCn1c(=O)c2cccn2c2ccccc21
CCOC(=O)c1ccc(CSc2nnc3cc(C)c4ccccc4n23)cc1
COc1ccc(NC(=O)CSc2nc(N)c(-c3ccccc3)c(=O)[nH]2)cc1
CN1C(=O)c2[nH]nc(-c3ccc(F)cc3)c2C1c1ccccn1 (centres undefined)
Cc1nn(-c2ccc(F)cc2)c(-n2cccc2)c1C(=O)N1CCN(c2ccccc2)CC1
O=C(CCc1ccccc1)NNc1ccc(F)cc1
CCCOc1ccc(NC(=O)CC2C(=O)N(c3ccccc3)C(=O)N2Cc2ccco2)cc1 (centres undefined)
COc1ccccc1-c1noc(CSc2nnc(-c3ccccc3)n2-c2ccc(C)c(C)c2)n1
COc1cc(C2C(C#N)=C(N)Oc3n[nH]c(-c4ccccn4)c32)cc(OC)c1OC (centres undefined)
COCCNC(=O)CSc1c(C)cnc2c1c(=O)n(C)c(=O)n2C
O=C(COc1ccc(Cl)cc1)Nc1ccccc1OCc1cc(=O)n2ccccc2n1
CCCn1c(NCc2ccccc2F)nc2ccccc21
COc1ccccc1CNC(=O)c1ccc(CS(=O)(=O)c2ccccc2)o1
Cc1cc(Nc2ccc(C(=O)N3CCCCC3)cc2)c2cccc(C)c2n1
Cc1ccc(S(=O)(=O)c2nc(-c3ccco3)oc2SCC(=O)Nc2ccc(F)cc2)cc1
COc1ccc(CNc2nc(-c3ccccc3)nn2C(=O)c2ccccc2OC)cc1
COc1ccc(S(=O)(=O)N2CCCCC2)cc1C(=O)NC1CCS(=O)(=O)C1 (centres undefined)
Cc1ccc(F)cc1S(=O)(=O)N1CCC(c2nc3ccccc3s2)CC1
COC(=O)c1cn(C(=O)c2ccc(Cl)cc2)c2ccccc12
CC(=O)NCCC(=O)Nc1cc(S(=O)(=O)N2CCOCC2)ccc1N1CCOCC1
CC1CC(C)CN(CCOc2cccc3ccccc23)C1 (centres undefined)
CCCCN(C)S(=O)(=O)c1ccc(C(=O)Nc2sc3c(c2C(N)=O)CC(C)(C)NC3(C)C)cc1
Clc1cccc(-c2nc3nc4ccccc4nc3n2Cc2ccco2)c1
COc1cc(NC(=O)CCn2nc(C)cc2C)cc(OC)c1OC
CCC(=O)Nc1ccc2nc(SCC(=O)N3CCc4ccccc43)sc2c1
COc1ccc(N2CCN(C(=O)c3ccc4c(Cl)c5c(nc4c3)CCCC5)CC2)cc1
COc1ccccc1OCC(=O)O/N=C(\N)c1ccccn1
CCCCc1nc2ccccc2c(=O)n1NC(=O)c1c(O)c2cccc3c2n(c1=O)CC3
COc1cc(C(=O)N[C@@H](C)C(=O)NCc2ccco2)cc(OC)c1OC
CC(=O)c1ccc(NC(=O)c2nc(-c3ccc(C)cc3)n3c2CCCCC3)cc1
Cc1ccc(NC(=O)CN2c3ccccc3S(=O)(=O)c3ccccc32)cc1F
CCc1ccc(-n2nc(C)c3c(C)cc(=O)n(CC(=O)Nc4ccc(F)cc4C)c32)cc1
COc1ccc(Cn2ccn(Cc3cccc(OC)c3)c(=O)c2=O)cc1
CC(NC(=O)c1cc(Sc2ccc(F)cc2F)nc2ccccc12)c1ccccc1 (centres undefined)
COc1ccc(C(=O)/C=C/c2ccc(OC3CSC3)cc2)cc1
COc1ccc(S(=O)(=O)NCc2ccc(C(=O)N(C)Cc3ccco3)cc2)cc1
O=S(=O)(c1ccccc1)c1nc(-c2ccccc2F)oc1NCc1cccnc1
O=C(NC1CCN(Cc2ccccc2)CC1)c1ccc(Cn2c(=O)c3ccccc3n(Cc3cccc(F)c3)c2=O)cc1
CSc1ncccc1C(=O)N1CCCC(CCC(=O)NCc2ccccc2F)C1 (centres undefined)
Cc1cc(NS(=O)(=O)c2ccc3oc(=O)c4ncn(C)c4c3c2)ccc1Br
Cc1nnc(NC(=O)CSc2nccn2-c2cccc(C)c2C)s1
COc1ccc(NC(=O)c2sc(N)nc2-c2ccccc2)cc1
COC(=O)c1cccc(NC(=O)c2cccc(N3C(=O)CCC3=O)c2)c1
Cc1ccc2c(=O)c(C(=O)c3ccc(Cl)cc3)cn(CC(=O)NC3CCCCC3)c2n1
CCCC(=O)Nc1cc(C(=O)NCc2ccc(OC)cc2)ccc1S(=O)(=O)c1ccc(Cl)cc1
CCc1nnc(NS(=O)(=O)c2ccc(NC(=S)NC(=O)c3cccs3)cc2)s1
O=C(NCc1ccccc1)c1cccc(NC(=O)N2CCSc3ncccc32)c1
Cc1onc(C(=O)NN)c1-c1csc(COc2ccccc2)n1
COc1ccccc1NC(=O)CSC1=Nc2ccccc2C2=NC(CC(=O)NCc3cccs3)C(=O)N12 (centres undefined)
Cc1ccc(-c2nn(-c3ccccc3)cc2/C=C/C(=O)Nc2cccc(S(N)(=O)=O)c2)cc1
C#CCOCCOCCOCCNc1nc(N2CCN(C(=O)Cn3cc(CCCCN)nn3)CC2)nc(N2CCN(C(=O)[C@H](CCCCN)n3cc(CCC(=O)O)nn3)CC2)n1
Cc1ccccc1NC(=O)NCc1ccco1
Cc1ccc(/C=C2/SC(=S)N(CCC(=O)NCCCN3CCOCC3)C2=O)cc1
CS(=O)(=O)N(CC(=O)N1CCN(Cc2ccccc2)CC1)c1ccc2c(c1)OCCO2
Cc1ccc(CSc2nc3cccnc3n2Cc2ccc(C(=O)NC3CC3)cc2)cc1
CC(C)c1ccc(NC(=O)c2cc(S(=O)(=O)N3CCc4ccccc4C3)ccc2F)cc1
O=C(NCc1ccccc1Cl)C1=Cc2cc(Br)ccc2OC1
Cc1ccc(CN2CCC(CNC(=O)c3cnn(-c4ccc(C)cc4)c3C3CCN(C(=O)OC(C)(C)C)CC3)CC2)cc1
Nc1ccc(-c2nnc(-c3ccccc3)o2)cc1
Cc1cccc(NC(=O)c2nc(S(=O)(=O)Cc3ccccc3)ncc2Cl)c1
Cc1ccc(OCCSc2nc3ccc(NC(=O)COc4ccc(C)cc4)cc3s2)cc1
O=C(c1ccc(S(=O)(=O)N2CCOCC2)cc1)N1CCN(c2ccccc2)CC1
COc1ccccc1N1CCN(C(=O)c2c(-c3c(Cl)cccc3Cl)noc2C)CC1
CCOC(=O)c1oc2ccc(S(=O)(=O)n3nc(-c4ccccc4OC)cc3N)cc2c1C
Cn1c(=O)oc2cc(S(=O)(=O)CCC(=O)NCCc3ccc(Cl)cc3)ccc21
COc1ccccc1C(=O)NCCn1cc(SCc2ccccc2Cl)c2ccccc21
COc1ccc(-c2csc(NC(=O)COC(=O)c3ccc(Br)o3)n2)cc1
COc1ccc(NC(=O)C2CCN(c3ccc(Sc4ccc(C)cc4)nn3)CC2)c(OC)c1

Potency, active:
Clc1cccc(Cl)c1OCCOCCNCc1ccccc1 56.2 µM
C#CCOCCOCCOCCNc1nc(N2CCN(C(=O)[C@H](CCC(=O)O)n3cc(C(N)CO)nn3)CC2)nc(N2CCN(C(=O)[C@H](Cc3ccc(O)cc3)n3cc(C(N)[C@H](C)CC)nn3)CC2)n1 (some centres undefined) 39.8 µM
COc1cc(N2CCCC2)c(OC)cc1/C=C(/C#N)c1cccc(Br)c1 10 µM
Cc1ccc(Nc2nc(-c3ccc(O)cc3O)cs2)nc1 50.1 µM
O=C(O)CCC(=O)N(Cc1cccs1)Cc1cccs1 56.2 µM
CCOC(=O)N1CCN(C(c2cccnc2)c2ccc3cccnc3c2O)CC1 (centres undefined) 15.8 µM
COc1ccc(N2CCN(C(=O)c3ccc(N4CCCCS4(=O)=O)cc3)CC2)cc1 50.1 µM
COc1ccc(N2CCN(C(=O)C3CCCN(C(=O)c4cc5sccc5n4C)C3)CC2)cc1 (centres undefined) 39.8 µM
CN1C=CC=C/C1=C1\SC(=S)N(Cc2ccccc2)C1=O 50.1 µM
COc1ccc(NC(=O)NC(C)c2c(-n3cccc3)sc(C)c2C)cc1OC (centres undefined) 35.5 µM
C#CCOCCOCCOCCNc1nc(N2CCN(C(=O)[C@H](Cc3ccc(O)cc3)n3cc(C(N)CC(C)C)nn3)CC2)nc(N2CCN(C(=O)[C@H](CCC(=O)O)n3cc(C(N)[C@H](C)CC)nn3)CC2)n1 (some centres undefined) 70.8 µM
Cc1[nH]c2c(C(=O)N3CCCC(CCC(=O)NCc4ccccc4F)C3)cccc2c1C (centres undefined) 70.8 µM
O=S(=O)(c1cccc2nonc12)N1CCN(c2cccc(Cl)c2)CC1 50.1 µM
O=C(Nn1cc(C(=O)N2CCN(c3ccccc3F)CC2)c2ccccc2c1=O)c1cnccn1 28.2 µM
CC(C)c1ccc(NC(=O)c2ccc(Cn3nc(N4CCN(c5ccccc5)CC4)ccc3=O)o2)cc1 39.8 µM
Cc1ccc(C(=O)N/N=C\c2cc(Br)c(Br)o2)cn1 50.1 µM
O=C(C1CCN(Cc2ccc(Cl)cc2)CC1)N1CCN(Cc2ccc3c(c2)OCO3)CC1 50.1 µM
Cc1cccc(-n2ccnc2SCC(=O)Nc2cccc3ccccc23)c1C 14.1 µM
Cc1ncc(CO)c(/C=N/NC(=O)c2cccc(S(=O)(=O)N3CCCC3)c2)c1O 28.2 µM
Nc1ccccc1SC(C[N+](=O)[O-])c1ccccc1 (centres undefined) 44.7 µM
C=CCN(CC=C)CCOc1ccccc1[N+](=O)[O-] 39.8 µM
